# In PMC11006913:
# Where a chain is given by its changes, count along the chain named.
# Legend:
# Experiment in all cases: PBM; 200 nM protein, PBS
# Conditions in all cases: dsDNA, one strand shown
# VENTX = target: T1, VENTX (Homo sapiens, UniProt O95231 78-163, Y115F)
# T1 sequence: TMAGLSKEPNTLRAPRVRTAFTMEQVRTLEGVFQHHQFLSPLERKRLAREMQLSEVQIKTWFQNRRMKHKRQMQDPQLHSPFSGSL
# HOXA2 [1] = target: HOXA2 (Homo sapiens, UniProt O43364 129-215, R185T)
# MSX2 = MSX2 (Homo sapiens, UniProt P35548 130-214, R199I)
# HOXA2 [2] = target: HOXA2 (Homo sapiens, UniProt O43364 129-215, R185K)
# PAX4 [3] = target: T2, PAX4 (Homo sapiens, UniProt O43316 9-242)
# T2 sequence: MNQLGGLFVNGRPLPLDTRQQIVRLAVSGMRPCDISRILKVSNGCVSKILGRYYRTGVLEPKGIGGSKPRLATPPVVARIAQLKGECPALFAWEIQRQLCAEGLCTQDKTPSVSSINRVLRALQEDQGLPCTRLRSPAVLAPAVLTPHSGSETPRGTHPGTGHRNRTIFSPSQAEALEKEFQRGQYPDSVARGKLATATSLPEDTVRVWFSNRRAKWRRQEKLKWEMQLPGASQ
# SIX6 [4] = target: T3, SIX6 (Homo sapiens, UniProt O95475 114-200, T165P)
# T3 sequence: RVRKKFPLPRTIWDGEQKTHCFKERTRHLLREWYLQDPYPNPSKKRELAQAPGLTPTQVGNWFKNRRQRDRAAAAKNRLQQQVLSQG
# SIX6 [5] = target: T4, SIX6 (Homo sapiens, UniProt O95475 114-200, L167M)
# T4 sequence: T3 sequence with P52T, L54M
# ALX3 [6] = target: ALX3 (Homo sapiens, UniProt O95076 139-225, N203Q)
# ALX3 [7] = target: ALX3 (Homo sapiens, UniProt O95076 139-225)
# ALX3 [8] = target: ALX3 (Homo sapiens, UniProt O95076 139-225, N203S)
# SIX6 [9] = target: T5, SIX6 (Homo sapiens, UniProt O95475 114-200, L143M)
# T5 sequence: T3 sequence with L30M, P52T
# SIX6 [10] = target: T6, SIX6 (Homo sapiens, UniProt O95475 114-200, L143I)
# T6 sequence: T3 sequence with L30I, P52T
# SIX6 [11] = target: T7, SIX6 (Homo sapiens, UniProt O95475 114-200, T165I)
# T7 sequence: T3 sequence with P52I
# PAX4 [12] = target: T8, PAX4 (Homo sapiens, UniProt O43316 9-242, F177V)
# T8 sequence: T2 sequence with F169V
# PAX4 [13] = target: T9, PAX4 (Homo sapiens, UniProt O43316 9-242, R227W)
# T9 sequence: T2 sequence with R219W
# PAX4 [14] = target: T10, PAX4 (Homo sapiens, UniProt O43316 9-242, F177Y)
# T10 sequence: T2 sequence with F169Y
# VAX1 [15] = target: VAX1 (Homo sapiens, UniProt Q5SQQ9 86-172)
# VAX1 [16] = target: VAX1 (Homo sapiens, UniProt Q5SQQ9 86-172, T142I)
# VAX1 [17] = target: VAX1 (Homo sapiens, UniProt Q5SQQ9 86-172, K157R)
# Chain of VAX1 (Homo sapiens, UniProt Q5SQQ9 86-172, K157R) (Q5SQQ9 86-172 K157R): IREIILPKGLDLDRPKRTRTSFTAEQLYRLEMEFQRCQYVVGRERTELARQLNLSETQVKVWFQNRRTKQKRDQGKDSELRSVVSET
# Chain of VAX1 (Homo sapiens, UniProt Q5SQQ9 86-172, T142I) (Q5SQQ9 86-172 T142I): as the sequence (Q5SQQ9 86-172 K157R) above, with T57I, R72K counted along it
# Chain of VAX1 (Homo sapiens, UniProt Q5SQQ9 86-172) (Q5SQQ9 86-172): as the sequence (Q5SQQ9 86-172 K157R) above, with R72K counted along it
# Chain of HOXA2 (Homo sapiens, UniProt O43364 129-215, R185K) (O43364 129-215 R185K): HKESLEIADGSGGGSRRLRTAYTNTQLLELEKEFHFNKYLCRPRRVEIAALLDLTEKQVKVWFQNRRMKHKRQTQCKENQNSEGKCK
# Chain of ALX3 (Homo sapiens, UniProt O95076 139-225, N203Q) (O95076 139-225 N203Q): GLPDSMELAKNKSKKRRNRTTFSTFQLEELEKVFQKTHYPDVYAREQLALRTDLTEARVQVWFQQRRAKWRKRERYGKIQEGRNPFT
# Chain of ALX3 (Homo sapiens, UniProt O95076 139-225, N203S) (O95076 139-225 N203S): as the sequence (O95076 139-225 N203Q) above, with Q65S counted along it
# Chain of HOXA2 (Homo sapiens, UniProt O43364 129-215, R185T) (O43364 129-215 R185T): as the sequence (O43364 129-215 R185K) above, with K57T counted along it
# Chain of ALX3 (Homo sapiens, UniProt O95076 139-225) (O95076 139-225): as the sequence (O95076 139-225 N203Q) above, with Q65N counted along it
# Chain of MSX2 (P35548 130-214 R199I): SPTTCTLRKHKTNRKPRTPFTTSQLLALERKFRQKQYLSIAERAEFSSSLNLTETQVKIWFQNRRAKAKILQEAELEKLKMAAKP
sequence,measurement,setting,value
CTAATCAC,binding signal,VENTX,"11.7 upbm affinity estimate (log intensity, higher = more binding, comparable within an allelic series)"
same,binding signal,HOXA2 [1],"12.7 upbm affinity estimate (log intensity, higher = more binding, comparable within an allelic series)"
same,binding signal,MSX2,"11.1 upbm affinity estimate (log intensity, higher = more binding, comparable within an allelic series)"
same,binding signal,HOXA2 [2],"13.3 upbm affinity estimate (log intensity, higher = more binding, comparable within an allelic series)"
CGTGTAAA,binding signal,PAX4 [3],"10.4 upbm affinity estimate (log intensity, higher = more binding, comparable within an allelic series)"
GTCGATTA,binding signal,VENTX,"10.9 upbm affinity estimate (log intensity, higher = more binding, comparable within an allelic series)"
GCGGATCC,binding signal,SIX6 [4],"9.05 upbm affinity estimate (log intensity, higher = more binding, comparable within an allelic series)"
CCGATTTA,binding signal,VENTX,"9.97 upbm affinity estimate (log intensity, higher = more binding, comparable within an allelic series)"
ATTTTTAC,binding signal,PAX4 [3],"10.5 upbm affinity estimate (log intensity, higher = more binding, comparable within an allelic series)"
CGATACGC,binding signal,SIX6 [4],"9.24 upbm affinity estimate (log intensity, higher = more binding, comparable within an allelic series)"
CGGATCGC,binding signal,SIX6 [4],"9.17 upbm affinity estimate (log intensity, higher = more binding, comparable within an allelic series)"
GAGGATCC,binding signal,SIX6 [4],"9.19 upbm affinity estimate (log intensity, higher = more binding, comparable within an allelic series)"
ACGATCCG,binding signal,SIX6 [4],"9.21 upbm affinity estimate (log intensity, higher = more binding, comparable within an allelic series)"
same,binding signal,SIX6 [5],"9.98 upbm affinity estimate (log intensity, higher = more binding, comparable within an allelic series)"
CGTGATCC,binding signal,SIX6 [4],"9.16 upbm affinity estimate (log intensity, higher = more binding, comparable within an allelic series)"
AATCGGTC,binding signal,VENTX,"10.1 upbm affinity estimate (log intensity, higher = more binding, comparable within an allelic series)"
GGATCCAC,binding signal,SIX6 [4],"9.18 upbm affinity estimate (log intensity, higher = more binding, comparable within an allelic series)"
ACCGATCA,binding signal,VENTX,"9.96 upbm affinity estimate (log intensity, higher = more binding, comparable within an allelic series)"
TAGTCACA,binding signal,PAX4 [3],"10.1 upbm affinity estimate (log intensity, higher = more binding, comparable within an allelic series)"
CCCGATAC,binding signal,SIX6 [4],"9.17 upbm affinity estimate (log intensity, higher = more binding, comparable within an allelic series)"
AAATGGGT,binding signal,VENTX,"10.2 upbm affinity estimate (log intensity, higher = more binding, comparable within an allelic series)"
same,binding signal,ALX3 [6],"8.27 upbm affinity estimate (log intensity, higher = more binding, comparable within an allelic series)"
same,binding signal,ALX3 [7],"9.3 upbm affinity estimate (log intensity, higher = more binding, comparable within an allelic series)"
same,binding signal,ALX3 [8],"8.31 upbm affinity estimate (log intensity, higher = more binding, comparable within an allelic series)"
GATTTTCA,binding signal,PAX4 [3],"10.7 upbm affinity estimate (log intensity, higher = more binding, comparable within an allelic series)"
GTATCGAA,binding signal,SIX6 [5],"10.2 upbm affinity estimate (log intensity, higher = more binding, comparable within an allelic series)"
ATATACCC,binding signal,SIX6 [5],"11.1 upbm affinity estimate (log intensity, higher = more binding, comparable within an allelic series)"
same,binding signal,SIX6 [9],"10.9 upbm affinity estimate (log intensity, higher = more binding, comparable within an allelic series)"
same,binding signal,SIX6 [10],"10.4 upbm affinity estimate (log intensity, higher = more binding, comparable within an allelic series)"
same,binding signal,SIX6 [11],"11 upbm affinity estimate (log intensity, higher = more binding, comparable within an allelic series)"
GAATTGAA,binding signal,PAX4 [3],"10.6 upbm affinity estimate (log intensity, higher = more binding, comparable within an allelic series)"
same,binding signal,PAX4 [12],"10.1 upbm affinity estimate (log intensity, higher = more binding, comparable within an allelic series)"
same,binding signal,PAX4 [13],"10.1 upbm affinity estimate (log intensity, higher = more binding, comparable within an allelic series)"
GGCGATAC,binding signal,SIX6 [5],"10.1 upbm affinity estimate (log intensity, higher = more binding, comparable within an allelic series)"
AATAACGG,binding signal,PAX4 [3],"10.8 upbm affinity estimate (log intensity, higher = more binding, comparable within an allelic series)"
same,binding signal,PAX4 [12],"10 upbm affinity estimate (log intensity, higher = more binding, comparable within an allelic series)"
same,binding signal,PAX4 [14],"10.1 upbm affinity estimate (log intensity, higher = more binding, comparable within an allelic series)"
same,binding signal,PAX4 [13],"10.1 upbm affinity estimate (log intensity, higher = more binding, comparable within an allelic series)"
GTTAACCA,binding signal,PAX4 [3],"10.5 upbm affinity estimate (log intensity, higher = more binding, comparable within an allelic series)"
same,binding signal,PAX4 [12],"9.85 upbm affinity estimate (log intensity, higher = more binding, comparable within an allelic series)"
same,binding signal,PAX4 [14],"9.89 upbm affinity estimate (log intensity, higher = more binding, comparable within an allelic series)"
same,binding signal,PAX4 [13],"9.96 upbm affinity estimate (log intensity, higher = more binding, comparable within an allelic series)"
CGTATCGA,binding signal,SIX6 [5],"10 upbm affinity estimate (log intensity, higher = more binding, comparable within an allelic series)"
AATATACC,binding signal,SIX6 [5],"10.9 upbm affinity estimate (log intensity, higher = more binding, comparable within an allelic series)"
AATTGCGA,binding signal,PAX4 [3],"10.7 upbm affinity estimate (log intensity, higher = more binding, comparable within an allelic series)"
same,binding signal,PAX4 [12],"9.91 upbm affinity estimate (log intensity, higher = more binding, comparable within an allelic series)"
same,binding signal,PAX4 [14],"10 upbm affinity estimate (log intensity, higher = more binding, comparable within an allelic series)"
same,binding signal,VAX1 [15],"9.89 upbm affinity estimate (log intensity, higher = more binding, comparable within an allelic series)"
same,binding signal,VAX1 [16],"9.67 upbm affinity estimate (log intensity, higher = more binding, comparable within an allelic series)"
same,binding signal,PAX4 [13],"10.1 upbm affinity estimate (log intensity, higher = more binding, comparable within an allelic series)"
same,binding signal,VAX1 [17],"9.62 upbm affinity estimate (log intensity, higher = more binding, comparable within an allelic series)"
GTATCGGA,binding signal,SIX6 [5],"10.1 upbm affinity estimate (log intensity, higher = more binding, comparable within an allelic series)"
ACTAACTA,binding signal,PAX4 [3],"10.8 upbm affinity estimate (log intensity, higher = more binding, comparable within an allelic series)"
same,binding signal,PAX4 [12],"10.1 upbm affinity estimate (log intensity, higher = more binding, comparable within an allelic series)"
same,binding signal,PAX4 [14],"10.1 upbm affinity estimate (log intensity, higher = more binding, comparable within an allelic series)"
same,binding signal,PAX4 [13],"10.2 upbm affinity estimate (log intensity, higher = more binding, comparable within an allelic series)"
CCATATCG,binding signal,SIX6 [5],"10.1 upbm affinity estimate (log intensity, higher = more binding, comparable within an allelic series)"
CACGTATC,binding signal,SIX6 [5],"10.2 upbm affinity estimate (log intensity, higher = more binding, comparable within an allelic series)"
CGACACCA,binding signal,SIX6 [5],"9.52 upbm affinity estimate (log intensity, higher = more binding, comparable within an allelic series)"
ATTTTGGA,binding signal,PAX4 [3],"10.5 upbm affinity estimate (log intensity, higher = more binding, comparable within an allelic series)"
same,binding signal,PAX4 [14],"10 upbm affinity estimate (log intensity, higher = more binding, comparable within an allelic series)"
ATATACTC,binding signal,SIX6 [5],"10.7 upbm affinity estimate (log intensity, higher = more binding, comparable within an allelic series)"
same,binding signal,SIX6 [10],"10.4 upbm affinity estimate (log intensity, higher = more binding, comparable within an allelic series)"
ATCTATAC,binding signal,SIX6 [5],"10.7 upbm affinity estimate (log intensity, higher = more binding, comparable within an allelic series)"
same,binding signal,SIX6 [10],"10.4 upbm affinity estimate (log intensity, higher = more binding, comparable within an allelic series)"
same,binding signal,PAX4 [14],"10.4 upbm affinity estimate (log intensity, higher = more binding, comparable within an allelic series)"
CGTATCAG,binding signal,SIX6 [5],"10.2 upbm affinity estimate (log intensity, higher = more binding, comparable within an allelic series)"
GTATCGAC,binding signal,SIX6 [5],"9.96 upbm affinity estimate (log intensity, higher = more binding, comparable within an allelic series)"
CGTTATGC,binding signal,PAX4 [3],"10.3 upbm affinity estimate (log intensity, higher = more binding, comparable within an allelic series)"
same,binding signal,PAX4 [13],"9.97 upbm affinity estimate (log intensity, higher = more binding, comparable within an allelic series)"
GAGATATA,binding signal,SIX6 [5],"10.8 upbm affinity estimate (log intensity, higher = more binding, comparable within an allelic series)"
CATATCGA,binding signal,SIX6 [5],"10.2 upbm affinity estimate (log intensity, higher = more binding, comparable within an allelic series)"
CCAATCAG,binding signal,PAX4 [3],"10.5 upbm affinity estimate (log intensity, higher = more binding, comparable within an allelic series)"
same,binding signal,PAX4 [12],"9.65 upbm affinity estimate (log intensity, higher = more binding, comparable within an allelic series)"
same,binding signal,PAX4 [14],"9.83 upbm affinity estimate (log intensity, higher = more binding, comparable within an allelic series)"
same,binding signal,PAX4 [13],"9.74 upbm affinity estimate (log intensity, higher = more binding, comparable within an allelic series)"
